The results in this text go back to PubChem BioAssay AID2685 (National Center for Advancing Translational Sciences (NCATS), 2010).

Among all 320,000 compounds or so, about 2,100 (0.66%) were called active. Roughly 53% stayed inconclusive and do not appear here. Calls come from the whole dose curve; as a rule, active = well fitted inhibition curve with a large enough effect in the signal ratio, with a control signal flat (not every such curve was filed as active); inconclusive = small, poorly fitted or top-dose-only effect, or effect the other way, or a change in a side signal; inactive = flat fitted curve, though single readings scatter; the % refers to the signal ratio. Many of the other results were omitted from the sample, so actives are more common in it than they were.
Potency is the fitted concentration of half-maximal effect.

The test in a line: qHTS Assay for Lipid Storage Modulators in Drosophila S3 Cells.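 For cell number change: cells counted by Cell Tracker Red CMTPX staining in the red channel.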 For lipid storage change, negative = inhibition: % is set by controls: 0 for no effect and ±100 for the full control effect. The settings on record: BODIPY lipid droplet fluorescence, 18-24 h, cells fed with added oleic acid; cell number change: measured here: cell count max response; series mostly up to 46.1 µM; lipid storage change, negative = inhibition: at the top concentration. The method, boiled down: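 Drosophila S3 cells got compounds at several concentrations plus oleic acid (400 uM solution). Laser-scanning cytometry with 488 nm excitation read lipid droplets at 500-530 nm and cells at 575-640 nm. Percent activity was relative to 20 uM Triacsin C.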
Regarding `O=C(c1nc2ccc(Cl)cn2c1CN1CCCC(CO)C1)N1CCc2ccccc2C1` (stereo unspecified), the “lipid storage change, negative = inhibition” value was -5.28% (inactive) and the cell number change is 10.9%. With `Oc1ccc2ccccc2c1C=Nc1ccc(N2CCOCC2)cc1`, the compound was classed as inactive. For `Cc1nc2ccc(NC(=S)NC(C)C)cc2nc1C`, the “lipid storage change, negative = inhibition” value is 7.57% (inactive) and the cell number change was -1.16%. With `CC(C)(C)NC(=O)c1cc(-c2ccccc2)n[nH]1`, the result was inactive. `Cc1ccc(C(=O)Nc2cccc(C(F)(F)F)c2)cc1Nc1ncnc2nc[nH]c12`: the “lipid storage change, negative = inhibition” value is 14.7% (inactive) and the cell number change is -0.327%. On to `O=C(Nc1ccc(F)cc1)N1CCCCCC1`, for which the “lipid storage change, negative = inhibition” value was 11.9% (inactive) and the cell number change was 7.77%. Turning to `CCOC(=O)C(NC(C)=O)(Nc1cccc(F)c1)C(F)(F)F` (stereo unspecified), the Potency is 4.11 µM (active) and the cell number change stood at -1.43%. As to `COc1ccc(-c2csc3ncn(-c4cccc(C)c4)c(=O)c23)cc1OC`, the “lipid storage change, negative = inhibition” value was 9.43% (inactive) and the cell number change came out at 14.7%. As for `S=c1[nH]nc(CN2CCCCC2)n1Cc1ccccc1`, the “lipid storage change, negative = inhibition” value was 17.3% (inactive) and the cell number change was -2.92%. As for `O=C(N/N=C/c1cccc2ccccc12)c1ccncc1`, the “lipid storage change, negative = inhibition” value is 1.15% (inactive) and the cell number change was found to be 0.153%. For the compound `Cc1onc(-c2ccccc2Cl)c1C(=O)N1CCCCCC1`, the Potency is 25.9 µM (active) and the cell number change is 0.806%.

As to `O=C(CNC(=O)c1ccc(Br)o1)Nc1ncccc1O`, the outcome was inactive. Turning to `Cc1ccc(C(=O)/C=C/N(C)C)o1`, the “lipid storage change, negative = inhibition” value was -9.3% (inactive) and the cell number change is -4.62%. As for `O=C(C1=C(O)C(=O)N(Cc2ccco2)C1c1cccc(Cl)c1)c1ccco1` (stereo unspecified), the “lipid storage change, negative = inhibition” value was -28% (inactive) and the cell number change came out at 15%. Consider `CC1CC(C)CN(S(=O)(=O)c2ccc(NC(=O)CN3C(=O)NC(C)(c4ccccc4)C3=O)cc2)C1` (stereo unspecified), for which the outcome was inactive and the cell number change was 3.59%.

On to `Cc1ccc(N2CCN(S(=O)(=O)c3ccc4c(c3)n(C)c(=O)c(=O)n4C)CC2C)cc1` (stereo unspecified), for which the “lipid storage change, negative = inhibition” value is -1.8% (inactive) and the cell number change is 9.1%. With `O=C(NCc1ccco1)/C(=C/c1cccc(C(F)(F)F)c1)c1nc2ccccc2[nH]1`, the “lipid storage change, negative = inhibition” value was 2.93% (inactive) and the cell number change is -4.5%. `Cc1noc(C)c1S(=O)(=O)N1CCC(C(=O)Nc2ccc(OC(F)(F)F)cc2)CC1`: the Potency is 18.4 µM (active) and the cell number change is -15.1%. With `Cc1cc(NS(=O)(=O)c2ccc(NC(=O)CSc3nc4ncccc4[nH]3)cc2)nc(C)n1`, the “lipid storage change, negative = inhibition” value was -7.33% (inactive) and the cell number change is -9.17%. Take `O=C1NCCn2ccc(=O)cc21`: the “lipid storage change, negative = inhibition” value was 3.98% (inactive) and the cell number change was 4.17%. As for `Cc1cccc(Nc2nc(N)c([N+](=O)[O-])c(NCCO)n2)c1`, the “lipid storage change, negative = inhibition” value is 0.152% (inactive) and the cell number change is -0.837%.

Consider `COc1ccccc1CNC(=O)COc1cc2c(c3oc(=O)cc(C)c13)CCC(C)(C)O2`, for which the “lipid storage change, negative = inhibition” value is -25.6% (inactive) and the cell number change was 5.31%. In the case of `O=C(CN1C(=O)c2ccccc2C1=O)OCCOCCN=C1NS(=O)(=O)c2ccccc21`, the “lipid storage change, negative = inhibition” value is 10.3% (inactive) and the cell number change was 10.2%. Regarding `O=C(Cn1c2ccccc2c2nc3n(c(=O)c21)CCS3)Nc1ccccc1C(F)(F)F`, the “lipid storage change, negative = inhibition” value is -7.14% (inactive) and the cell number change worked out at -11.3%. The matching figures for `CCc1ncc(CN2CCCC(C(=O)Nc3cccc(-c4cccc(C)c4)c3)C2)cn1` (stereo unspecified): 11.6% (inactive) and 8.11%. As for `c1ccc(-c2csc3ncnc(N4CCOCC4)c23)cc1`, the compound was called inactive and the cell number change was -6.12%. In the case of `COC(=O)NC1CCC(NC(=O)OC)CC1` (stereo unspecified), the “lipid storage change, negative = inhibition” value is 0.668% (inactive) and the cell number change was -8.14%. Consider `Cc1[nH]c2ccccc2c1/C=N/NC(=O)C1CC1(c1ccccc1)c1ccccc1` (stereo unspecified), for which the “lipid storage change, negative = inhibition” value was -4.99% (inactive) and the cell number change was determined as -28.5%. On to `CCN(C(=O)CSc1nnc(-c2ccccc2)n1C)C1CCS(=O)(=O)C1` (stereo unspecified), for which the “lipid storage change, negative = inhibition” value is 10.8% (inactive). For the compound `CCOc1cccc(/C(O)=C2/C(=O)C(=O)N(CCOC)C2c2ccco2)c1` (stereo unspecified), the outcome was inactive and the cell number change was 3.12%.

For `COc1ccc(NC(=O)N2CCN(c3nc4ccccc4n3C(C)C)CC2)cc1`, the Potency was 14.6 µM (active) and the cell number change came out at -28.6%.

Consider `CC(=O)NS(=O)(=O)c1ccccc1`, for which the “lipid storage change, negative = inhibition” value was -11.7% (inactive) and the cell number change was -6.94%.

Take `O=C(OCc1cc(Cl)ccc1OC(F)F)c1cncc(Br)c1`: the compound was classed as inactive.

On to `CCc1noc(C)c1C(=O)Nc1cccc2ncccc12`, for which the Potency is 2.31 µM (active) and the cell number change was -8.65%.

Regarding `O=C(O)c1ccc(-n2nnnc2SCc2ccccc2)cc1`, the compound was classed as inactive and the cell number change is 17.8%.

As for `COCCn1ccc2c(OCC(=O)NCc3ccccc3)cccc2c1=O`, the “lipid storage change, negative = inhibition” value was -25.1% (inactive) and the cell number change is -6.52%.

For `O=C(N/N=C/c1cccc2ccccc12)c1cccc(F)c1`, the Potency was 11.2 µM (active) and the cell number change was found to be -0.111%. On to `CC(=O)c1ccc(S(=O)(=O)N2CCN(CC(=O)Nc3ccccc3C(=O)NC3CC3)CC2)cc1`, for which the Potency was 6.51 µM (active) and the cell number change was -1.96%. For `O=C1OC(C(=O)Nc2nccs2)Cc2ccccc21` (stereo unspecified), the outcome was inactive.

Take `O=C(Nc1ccccn1)c1onc2c1CCCC2`: the “lipid storage change, negative = inhibition” value is 0.434% (inactive).

Consider `Cc1nn(-c2ccccc2)c(Cl)c1C(=O)N1CCN(c2ncnc3c2cnn3-c2ccccc2)CC1`, for which the Potency was 7.31 µM (active) and the cell number change is -25.9%. Consider `Cc1cccc(NCc2ccc(Br)cc2)n1`, for which the call was inactive and the cell number change is -13.5%. As to `Cc1cccc(CN2CCC(C(=O)Nc3cccc(-c4cccc(F)c4)c3)CC2)n1`, the “lipid storage change, negative = inhibition” value is -11.7% (inactive). `Cc1ccc(CC(CC(=O)NCCc2ccc3c(c2)OCO3)C(=O)O)cc1` (stereo unspecified): the “lipid storage change, negative = inhibition” value is -23.3% (inactive). `Cn1c(/C=C/c2ccc(Br)cc2)c([N+](=O)[O-])c(=O)n(C)c1=O`: the Potency was 2.91 µM (active) and the cell number change is -1.8%.

On to `CCc1ccc(/C=C2\SC(=S)N(CCC(=O)NC3=NCCS3)C2=O)cc1`, for which the “lipid storage change, negative = inhibition” value is -19.7% (inactive). Consider `CCCCn1c(-c2ccc(OC)cc2)nc2c(=O)n(C)c(=O)[nH]c21`, for which the “lipid storage change, negative = inhibition” value is 4.44% (inactive) and the cell number change was 12.4%. As to `COCCCNC(=O)CSc1nc2ccccc2c(=O)n1Cc1ccc2c(c1)OCO2`, the “lipid storage change, negative = inhibition” value was 23.2% (inactive) and the cell number change is -4.93%.
